Experimental data taken from PubChem BioAssay AID1851 (National Center for Advancing Translational Sciences (NCATS), 2009).
Several values for one entry are separate records, joined by “and”; a condition that tells them apart may be missing. Identical values can stand only once. About 5,700 (36%) of roughly 16,000 compounds were called active. Not shown: some 24% with an inconclusive outcome. Calls come from the whole dose curve; as a rule, active = well fitted curve in the direction sought with a large enough effect; inconclusive = small, poorly fitted or top-dose-only effect, or effect the other way; inactive = no such curve, though single readings can be large or run the other way. Some of the results follow. Some structures have more than one record in an assay (separate samples or runs), and their calls can disagree.

target: Cytochrome P450 1A2 (Homo sapiens) (UniProt P05177); assay: Cytochrome panel assay with activity outcomes; details: recombinant CYP, pro-luciferin dealkylation, luminescence, p450-cyp1a2; series mostly up to 57.1 µM
% is set by controls: 0 for no effect and ±100 for the full control effect.

Chain of Cytochrome P450 1A2 (Homo sapiens) (P05177 whole entry, looked up): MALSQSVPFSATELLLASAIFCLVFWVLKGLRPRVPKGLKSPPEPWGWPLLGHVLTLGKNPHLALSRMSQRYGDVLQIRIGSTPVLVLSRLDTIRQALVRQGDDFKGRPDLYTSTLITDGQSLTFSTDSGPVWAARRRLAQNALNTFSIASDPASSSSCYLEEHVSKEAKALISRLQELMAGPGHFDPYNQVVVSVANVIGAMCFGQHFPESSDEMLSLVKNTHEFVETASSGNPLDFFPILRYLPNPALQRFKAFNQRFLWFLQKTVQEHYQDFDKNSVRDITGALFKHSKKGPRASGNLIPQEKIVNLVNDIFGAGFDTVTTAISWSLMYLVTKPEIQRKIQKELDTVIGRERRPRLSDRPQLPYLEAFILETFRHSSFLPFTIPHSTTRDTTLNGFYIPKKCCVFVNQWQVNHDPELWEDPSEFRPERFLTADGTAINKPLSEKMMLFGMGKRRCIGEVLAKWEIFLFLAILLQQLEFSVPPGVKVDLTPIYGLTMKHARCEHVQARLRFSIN

Row | SMILES | AC50 | activity, negative = inhibition
1 | Cc1cccc(-c2nnc(SCc3ccccc3)o2)c1 | 14100 nM (active) | 
2 | Cc1ccccc1N1C(=O)c2cc(S(N)(=O)=O)c(Cl)cc2N[C@H]1C |  | 0.243% [at 25.6 µM] (inactive)
3 | CNCCCC1c2ccccc2C=Cc2ccccc21 | inactive | 
4 | CN(CC(=O)O/N=C(\N)c1ccccn1)S(=O)(=O)c1ccccc1 | inactive | 
5 | COCCNC(=O)c1sc2nc(-c3ccccc3)cn2c1C | 2000 nM (active) | 
6 | Cc1cc(C(=O)Nc2ccc(N3CCOCC3)cc2)c2ccccc2n1 | 10000 nM (active) | 
7 | CN1CCc2[nH]nc(-c3n[nH]c4c3CN(C)CC4)c2C1 |  | -15.6% [at 11.4 µM] (inactive)
8 | C[C@H](N=C(NC#N)Nc1ccncc1)C(C)(C)C | inactive and 15.8 µM (active) | 
9 | COc1nnc(OC)c2ccccc12 | 2510 nM (active) | 
10 | C=CC1=C[C@@H](O)C2OC2C12OCCCO2 (some centres undefined) |  | -8.77% [at 11.4 µM] (inactive)
11 | CC(=O)Nc1nc(NC(C)=O)c2[nH]c(CO)nc2n1 |  | -14.4% [at 11.4 µM] (inactive)
12 | CC(C)C[C@H](NC(=O)[C@@H](O)[C@@H](N)Cc1ccccc1)C(=O)O | inactive | 
13 | COc1cccc(-c2nccc(NCc3cccnc3)n2)c1 | 158 nM (active) | 
14 | COc1ccc(CNC(=O)CN(CC2CCCO2)C(=O)CNS(=O)(=O)c2ccccc2)cc1 (centres undefined) | inactive | 
15 | CN[C@]1(C)[C@H]2CC[C@@H](C2)C1(C)C |  | 0.247% [at 25.6 µM] (inactive)
16 | CCN(CC)c1ccc(NC(=O)CSc2nnc3nc(C)cc(C)n23)cc1 | inactive | 
17 | O=C(Nc1ccccc1)N1CCCC2(CCN(C(=O)c3cnccn3)CC2)C1 | inactive | 
18 | COc1ccccc1CNc1ncnc2ccc(-c3ccc4c(c3)OCO4)cc12 | 794 nM (active) | 
19 | C=CC1=C(C(=O)O)N2C(=O)[C@@H](NC(=O)/C(=N\OCC(=O)O)c3csc(N)n3)[C@@H]2SC1 | inactive | 
20 | Cc1ccc(Sc2cc(Cl)nc(N)n2)cc1 | inactive | 
21 | Cc1ccc(N=Cc2cc(C)n(C3CCCC3)c2C)cc1 | 10000 nM (active) | 
22 | Cc1oc2c(C)c(O)ccc2c(=O)c1-c1ccc2ccccc2n1 | 2240 nM (active) | 
23 | Nc1nc(=S)[nH]c2c1C1(CCCC1)Cc1ccccc1-2 | 891 nM (active) | 
24 | Cc1ccc(NC(=O)NCCCc2ccccc2)cc1 | 3550 nM (active) | 

Row | SMILES | AC50 | activity, negative = inhibition
25 | O=c1n(CCCN2CCN(c3cccc(Cl)c3)CC2)nc2ccccn12 | inactive | 
26 | Cc1noc(COc2ccc(OCc3nc(C)no3)cc2)n1 | inactive | 
27 | CC(=O)c1cccc(NC(=O)c2csc(-n3nc(C)cc3C(F)(F)F)n2)c1 | 3160 nM (active) | 
28 | CCn1c(SCC(=O)Nc2ccc3c(c2)OCCO3)nc2c(c1=O)SC(C)C2 (centres undefined) | 12600 nM (active) | 
29 | COc1ccc(OC)c(C(=O)CN2C(=O)NC(C)(c3ccccc3)C2=O)c1 (centres undefined) | inactive | 
30 | COc1ccc(CCn2c3c(c(=O)[nH]c2=O)C(NC(=O)c2cccs2)(C(F)(F)F)C(=O)N3)cc1OC (centres undefined) | inactive | 
31 | S=C(Nc1ccccc1)Nc1ccccc1C#Cc1ccccc1 | 501 nM (active) | 
32 | O=C1CCC(c2ccccc2)(c2ccccc2)CC1 |  | -13.3% [at 11.4 µM] (inactive)
33 | O=C1/C(=C\c2ccccn2)SC(=S)N1Nc1ncc(C(F)(F)F)cc1Cl | 8910 nM (active) | 
34 | O=c1cc(-c2ccccc2)oc2cc(O)c(O)c(O)c12 | 501 nM (active) | 
35 | CCCN(CCC)C(=S)NC(=O)c1ccc(Cl)cc1Cl | 447 nM (active) | 
36 | O=C(c1sc2ccccc2c1Cl)N(Cc1ccccc1)C1CCS(=O)(=O)C1 (centres undefined) | inactive | 
37 | C[C@@H](CS(=O)(=O)Cc1ccccc1)C(N)=O |  | -13.3% [at 11.4 µM] (inactive)
38 | CCN1C(=O)[C@H]2[C@H]3[C@H](O)[C@H](O)C/C(=N/O[C@@H](C)c4cn([C@H](CO)Cc5ccccc5)nn4)[C@@H]3CC[C@@H]2C1=O |  | -6.67% [at 11.4 µM] (inactive) and -6.23% [at 11.4 µM] (inactive)
39 | CCN(CC)C(=O)Cn1cc(/C=C(\C#N)C(=O)N2CCN(c3ccccc3)CC2)c2ccccc21 | inactive | 
40 | CCn1c(N)nc2ccccc21 | 25100 nM (active) | 
41 | CN(C)C(=O)c1ccc(-c2ccc3ncnc(N4CCNCC4)c3c2)cc1 | inactive | 
42 | N#C/C(=C\c1ccccc1)c1nc2ncccc2[nH]1 | 1260 nM (active) | 
43 | COC(=O)[C@@]1(Cc2ccc(F)cc2)[C@@H]2[C@@H](CC(=O)[C@H]2CC(=O)C(=O)N(C)C)CN1C(=O)c1ccccc1 | inactive | 
44 | O=c1c(-c2ccc(O)cc2)coc2cc(O)ccc12 | 15800 nM (active) | 
45 | C/C(=N\NC(=O)c1ccc(Cl)cc1)c1ccc(Br)s1 | 1260 nM (active) | 
46 | O=C(O)c1nc2nc(Cl)c(Cl)nc2[nH]1 |  | -18.2% [at 11.4 µM] (inactive)
47 | CSc1nc2nc3c(c(=O)n2[nH]1)CN(Cc1ccccc1)CC3 | 3160 nM (active) | 
48 | CC(=O)N(NC(=O)c1ccccc1Cl)C1CC(=O)N(c2ccc(C)cc2)C1=O (centres undefined) | inactive | 

Row | SMILES | AC50 | activity, negative = inhibition
49 | CCCc1nn2c(=O)c(C(c3ccc(C)cc3)c3c(O)nc4sc(CCC)nn4c3=O)c(O)nc2s1 | inactive | 
50 | CC(=O)O[C@]1(C)N=NC2(CCCCC2)O1 |  | -9.6% [at 11.4 µM] (inactive)
51 | c1cncc(CNc2nc(-c3ccc4c(c3)OCO4)nc3ccccc23)c1 | 100 nM (active) | 
52 | CC(C)C(=O)c1c(C(C)C)nn2ccccc12 | 631 nM (active) | 
53 | CNc1nc(-c2ccccc2Cl)nc2ccccc12 | 126 nM (active) | 
54 | COC(=O)[C@@]1(Cc2ccccc2)[C@H]2c3cc(C(=O)N4CCCC4)n(Cc4ccccn4)c3C[C@H]2CN1C(=O)c1ccccc1 | inactive | 
55 | NCCCCCc1nnc(SCc2ccc(Cl)cc2Cl)o1 | 11200 nM (active) | 
56 | COc1ccc(N2CCN(C(=S)Nc3cc(C)ccc3C)CC2)cc1 | inactive | 
57 | O=C(NCc1ccco1)c1nc2c(nnn2Cc2cccc(Cl)c2)c(=O)[nH]1 | inactive | 
58 | O=c1oc2c(CN3CCOCC3)c(O)ccc2c2ccccc12 | 1260 nM (active) | 
59 | N[C@@H](C(=O)O)c1ccc(O)c(C(=O)O)c1 | inactive | 
60 | Cc1ccc2c(c1)N(CCC(=O)NCCN1CCOCC1)C(=O)CO2 | inactive | 
61 | CCNc1ncc2nc(-c3cccs3)c(=O)n(C[C@H]3CCCO3)c2n1 | 2510 nM (active) | 
62 | CCOc1cc(CNCCO)cc(Br)c1OCc1ccccc1Cl | 158 nM (active) | 
63 | CNC(=O)NC(=O)CSc1nnc(-c2ccco2)n1Cc1ccccc1 | inactive | 
64 | COc1cc2c(cc1OC)-c1cc(=Nc3c(C)cc(C)cc3C)n(C)c(=O)n1CC2 | inactive | 
65 | CCOC(=O)C1=NNC2(c3ccc(Cl)cc3)C(=O)N(c3cc(C)cc(C)c3)C(=O)C12 (centres undefined) | inactive | 
66 | COc1ccc2oc(-c3ccc(C)c(NC(=O)CSc4ccc(Cl)cc4)c3)nc2c1 | 3160 nM (active) | 
67 | COc1cccc(-c2ccc3ncnc(N(C)C)c3c2)c1 | 794 nM (active) | 
68 | CCC(=O)Nc1ccccc1C(=O)OCC(=O)c1cccc2ccccc12 | 2510 nM (active) | 
69 | CC(C)NC(=O)N1CCCC2(CCN(C(=O)c3cccc(F)c3)CC2)C1 | inactive | 
70 | CCCCc1c2ccccc2nc2[nH]c3ccccc3c12 | 200 nM (active) | 
71 | COc1ccc(-c2cc(C(F)(F)F)nc(NCc3cccnc3)n2)cc1 | 794 nM (active) | 
72 | N#Cc1cccc(-c2ccc3ncnc(N4CCNCC4)c3c2)c1 | 631 nM (active) | 

Row | SMILES | AC50 | activity, negative = inhibition
73 | C=CCOC(=O)/C(=C\c1cccc2ccccc12)NC(=O)c1ccccc1 | 7080 nM (active) | 
74 | CCOC(=O)c1cn(-c2nc(-c3ccc(Cl)cc3)cs2)c2c(F)c(N3CC(C)OC(C)C3)c(F)cc2c1=O (centres undefined) | inactive | 
75 | COCCCNC(=O)/C=C/c1cccc(Cl)c1 | 6310 nM (active) | 
76 | O=C(O)[C@@H]1CCCN1 |  | -12% [at 11.4 µM] (inactive)
77 | CS(=O)(=O)Nc1cccc(-c2nc(NCc3cccs3)c3ccccc3n2)c1 | 1000 nM (active) | 
78 | N#CCCn1c(=O)c(-c2ccc(Cl)cc2)nc2cnc(OCc3ccccc3)nc21 | 2000 nM (active) | 
79 | O=C(/C=C/c1cccc(Cl)c1)Nc1ccncc1 | 2000 nM (active) | 
80 | Cc1ccccc1OCC(O)Cn1c2ccccc2c2ccccc21 (centres undefined) | 1780 nM (active) | 
81 | CCCN1CCN(CCCNC(=O)Cn2nc(-c3ccc(C)cc3)ccc2=O)CC1 | inactive | 
82 | c1ccc2c(c1)ncn2-c1ncnc2sc3c(c12)CCCC3 | 5620 nM (active) | 
83 | N[C@@H](Cc1ccnnc1)C(=O)O |  | -10.6% [at 2.29 µM] (inactive)
84 | COc1ccc(C(=O)N2CCC[C@@]3(CCN(Cc4cc(C(F)(F)F)cc(C(F)(F)F)c4)C3)C2)cc1 | inactive | 
85 | Cc1cc2ccccc2c[n+]1CC(O)C[n+]1cc2ccccc2cc1C |  | -17.4% [at 11.4 µM] (inactive)
86 | O=C1C=CC(=Nc2cccc3c(N=C4C=CC(=O)O4)cccc23)O1 |  | -14% [at 11.4 µM] (inactive)
87 | Cc1ccc(NC(=O)C2C3CCCC2C3c2ccccc2)cc1C (centres undefined) | inactive | 
88 | CC(C)Oc1cccc(C(=O)NC(=S)N2CCN(c3ccc(C(F)(F)F)cc3[N+](=O)[O-])CC2)c1 | inactive | 
89 | O=C(CCCC(=O)OCC(=O)c1ccc(Cl)cc1Cl)Nc1cc(C(F)(F)F)ccc1Cl | 2820 nM (active) | 
90 | Cc1cccc(N2CCN(CC(=O)Nc3ccc(-n4cnnn4)cc3)CC2)c1C | inactive | 
91 | COc1ccccc1N1CCN(CCCNc2cc(=O)n(C)c(=O)n2C)CC1 | inactive | 
92 | CC1(C)CC(=O)C(C(C#Cc2ccccc2)C2=C(O)CC(C)(C)CC2=O)=C(O)C1 | inactive | 
93 | c1ccc(CNc2ncncc2-c2ccc3c(c2)OCO3)cc1 | 126 nM (active) | 
94 | Cc1oc(-c2ccccc2F)nc1CSCC(=O)NCc1ccc2c(c1)OCO2 | 1580 nM (active) | 
